# GDH-TPI counter-1: inhibits GDH-TPI coupling enzymes, artifact for Mtb FBA screen; GDH-TPI coupled enzyme counterscreen, NADH absorbance; inhibition, % at 4.8 µM; 360,000 tested, 1.2% active; in the data active = inhibition above about 30%;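 note: 0% = DMSO wells and 100% = wells lacking the enzyme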
# DUSP3 inh: inhibitors of human VHR1 phosphatase (DUSP3) | inhibition, % at 13.3 µM | P51452 | recombinant VHR phosphatase, pNPP absorbance | AID 1654 | 290,000 tested, 0.52% active; in the data active = inhibition above about 50%
# Target sequence (P51452 whole entry, looked up): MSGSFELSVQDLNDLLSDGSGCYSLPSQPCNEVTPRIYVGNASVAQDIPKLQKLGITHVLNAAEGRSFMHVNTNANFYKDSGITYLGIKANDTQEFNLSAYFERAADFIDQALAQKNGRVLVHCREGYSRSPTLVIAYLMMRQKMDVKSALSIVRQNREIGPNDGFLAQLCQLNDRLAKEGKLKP
# Mtb FBA inh: inhibits M. tuberculosis FBA enzyme. purified M. tuberculosis FBA, fluorescence read-out. inhibition, % at 1 µM. 360,000 tested, 2.3% active;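 note: 0% = vehicle and 100% = reference inhibitor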
# Target sequence (P9WQA3 whole entry, looked up): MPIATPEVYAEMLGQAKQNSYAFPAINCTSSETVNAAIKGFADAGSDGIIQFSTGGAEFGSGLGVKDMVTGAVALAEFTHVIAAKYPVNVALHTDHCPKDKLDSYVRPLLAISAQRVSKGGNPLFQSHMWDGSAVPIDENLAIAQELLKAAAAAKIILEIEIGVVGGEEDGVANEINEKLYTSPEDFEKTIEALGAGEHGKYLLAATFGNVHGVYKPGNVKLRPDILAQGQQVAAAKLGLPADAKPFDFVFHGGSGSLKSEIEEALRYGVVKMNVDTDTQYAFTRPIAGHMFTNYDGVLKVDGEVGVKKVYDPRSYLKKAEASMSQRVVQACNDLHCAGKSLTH
# Mtb hypoxia inh: inhibitors of hypoxia-regulated fluorescent reporter in Mycobacterium tuberculosis | M. tuberculosis hypoxia-regulated fluorescent reporter, fluorescence | fluorescence inhibition, % (concentration not given with the values) | 300,000 tested, 0.1% active; in the data active = fluorescence inhibition mostly above about 23%, no sharp cut-off; inactive = mostly below about 17%
# Mtb bLac sens: beta-lactam sensitization of Mtb H37Rv; M. tuberculosis H37Rv growth with meropenem, percent inhibition; inhibition, % at 25 µM; 330,000 tested, 0.27% active; call rule not given here;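 note: growth measured after seven days incubation then overnight dye step; 0% = bacteria only wells and 100% = bacteria with antibiotic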
# Mtb FBA inh conf: Mtb FBA inhibition, confirmed. 5,600 tested, 78% active. shares compounds with Mtb FBA inh. inhibition, % at 1 µM. purified M. tuberculosis FBA, fluorescence read-out;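 note: 0% = vehicle wells and 100% = reference inhibitor wells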
# GDH-TPI counter-2: GDH-TPI inhibition counter-screen for FBA inhibitors; shares compounds with Mtb FBA inh; GDH-TPI coupled enzyme counterscreen, fluorescence; inhibition, % at 1 µM; 5,600 tested, 81% active; AID 652141; in the data active = inhibition above about 10%
# The depositor's hits bear a star; ? = inconclusive; / = no result shown; + = active, no number. The list is not random: actives were taken first. Their share in the collection is about 3.6%. Cut-off read from the data, not from the text of the source, unless noted: active = inhibition above about 27%; inactive = the rest.
SMILES,GDH-TPI counter-1,DUSP3 inh,Mtb FBA inh,Mtb hypoxia inh,Mtb bLac sens,Mtb FBA inh conf,GDH-TPI counter-2
CC(C)NC(=O)Nc1cccc2c1OC(CN(C)S(=O)(=O)c1ccccc1)C(C)CN(C(C)CO)C2=O (stereo not given),/,/,/,4,/,/,/
CCOC(=O)c1sc(NC(=O)Cn2nnc3sc4c(c3c2=O)CCCC4)nc1C,29,29,-1,9,8,/,/
ClCCN(CCCl)c1ccc(C=Cc2ccncn2)cc1,12,/,0,12,/,/,/
NC(=NOC(=O)c1cccc(Cl)c1)c1cccnc1,/,/,/,3,/,/,/
COc1cccc2[nH]c(=O)c(-c3ccccc3)cc12,9,21,71*,10,3,47*,39*
CC(Oc1ccc2c(-c3ccccc3)cc(=O)oc2c1)C(=O)N1CCOCC1 (stereo not given),20,/,-2,5,-1,/,/
CSc1nncc(C(C)=NNc2cccc(C)c2)n1,/,/,/,12,/,/,/
COc1ccc(-c2cn3ccc4ccccc4c3n2)cc1,13,27,44*,12,64,2,-4
CCC(CO)Nc1ccn2nc(-c3cccc(Cl)c3)cc2n1 (stereo not given),7,/,31*,/,/,28*,21*
Cc1ccc(NC(=O)CC(C)S(=O)(=O)c2ccc3c(c2)NC(=O)CO3)c(Cl)c1 (stereo not given),0,-2,71*,16,-1,+,+
Cc1ccc2cc3cc(C(=O)NCCCN4CCCCCC4)oc3nc2c1,25,3,75*,/,-1,97*,47*
CC(=O)Nc1ccc(NC(=O)C2Cc3c(-c4ccc5c(c4)OCO5)ccnc3O2)cc1 (stereo not given),6,/,33*,/,/,9,1
CCOc1ccccc1-c1cc(C(=O)NN=Cc2ccc(O)c(OC)c2)c2ccccc2n1,/,/,/,8,/,/,/
COc1ccc2oc(C(=O)OCC(=O)N3CCN(c4ccccc4)CC3)c(C)c2c1,-10,/,5,7,-4,/,/
COc1ccccc1C(=O)c1cc2ccc(O)cc2oc1=O,3,27,-15,/,4,/,/
CCCCOc1ncnc2c1[nH]c1ccc(F)cc12,-2,15,32*,2,11,189*,160*
NC(=O)c1nsc(C(=O)N(c2ccccc2)C(C(=O)NCc2ccc(F)cc2)c2ccc(O)cc2)c1N (stereo not given),4,7,37*,4,-4,-2,-5
COc1ccc(-c2sc3ccccc3c2C#CCCO)cc1,9,25,6,/,95,/,/
Cc1cc2oc(=O)cc(CN3CCOCC3)c2cc1C,18,31,-3,4,-4,/,/
Cc1cc(OCC(=O)NC2CC2)c2c(C)cc(=O)oc2c1,4,11,80*,9,3,51*,38*
COc1cc2oc(=O)ccc2cc1[C@@H](O)[C@@H]1OC(C)(C)OC1(C)C,13,/,29*,12,6,79*,40*
COC(=O)c1cc(C#N)c(N2CC(C)OC(C)C2)nc1C (stereo not given),5,6,35*,12,6,65*,44*
CCn1ccnc1CN(C)Cc1cn[nH]c1-c1ccc(F)cc1F,1,19,91*,3,-1,0,-5
COc1ccc(C(=O)N2CC3(CC(c4cccc(NC(=O)COc5ccc(Cl)cc5)c4)=NO3)CC2C(N)=O)cc1 (stereo not given),/,/,/,8,/,/,/
Cc1cc2n(n1)C(c1ccc(N(C)C)cc1)Nc1ccccc1-2 (stereo not given),29,17,33*,1,6,98*,82*
SMILES,GDH-TPI counter-1,DUSP3 inh,Mtb FBA inh,Mtb hypoxia inh,Mtb bLac sens,Mtb FBA inh conf,GDH-TPI counter-2
CCOC(=O)Cn1c(-c2ccc(Cl)nc2)nc2ccccc21,11,14,43*,-3,66,122*,106*
Cc1ccc(C(=O)Nn2c(N)c(S(=O)(=O)c3ccc(C)cc3)c3nc4ccccc4nc32)cc1,35*,28,65*,-2,-5,76*,52*
COc1ccc(-c2oc3ccccc3c2C(=O)OCc2ccccc2OC)cc1,31*,24,73*,/,10,-7,-8
CCCCCC(=O)NN=Cc1ccccc1[N+](=O)[O-],/,/,/,8,/,/,/
C=CCOc1ccc2c(CC)cc(=O)oc2c1C,7,1,41*,5,-4,+,164*
c1ccc2[nH]cnc2c1,16,/,5,4,1,/,/
Cc1ccc(Cc2cnc(NC(=O)C3=NCCN3)s2)cc1,/,29,/,0,98,/,/
COc1cc(NS(=O)(=O)c2ccc(N/C=C\C(=O)c3ccc(C)cc3)cc2)nc(OC)n1,26,/,30*,/,61,36*,22*
CCOC(=O)c1cc(-c2ccc(OC(F)F)cc2)nc2c1c(=O)[nH]c(=O)n2C,10,8,50*,/,0,159*,130*
COc1ccc(-c2[nH]ncc2CN(Cc2nccn2C)C(C)C)c(F)c1,4,25,-1,-2,4,/,/
CCN1C(=O)C2C(c3ccc(C)cc3)N3C(=O)N(c4ccc(OC)cc4)C(=O)[C@@]3(CC)C2C1=O (stereo not given in full),/,/,/,4,/,/,/
COc1ccc(OC)c2c1CCC1(C2)NC(=O)NC1=O (stereo not given),/,/,-2,/,/,/,/
C[C@H]1COc2c(N3CCN(C)CC3)c(F)cc3c(=O)c(C(=O)O)cn1c23,21,3,55*,/,100,+,162*
CS(=O)(=O)NN1C(=O)c2ccccc2NC1c1cccc(O)c1 (stereo not given),8,-33,41*,-8,-8,112*,81*
CC(=O)Oc1ccc(C=NNC2=NS(=O)(=O)c3ccccc32)cc1,/,/,/,-2,/,/,/
O=C(NN=Cc1ccc(-c2ccc([N+](=O)[O-])cc2)o1)c1cccnc1,/,/,/,-10,/,/,/
CN(C)c1ccc(CNC(=O)C2(C)Cc3c(-c4ccc(N(C)C)cc4)ccnc3O2)cc1 (stereo not given),30,/,46*,/,/,58*,50*
CCOC(=O)C1C2COc3ccc(Br)cc3C2N2C(=O)c3ccc(F)cc3NC(=O)[C@@]12C (stereo not given in full),/,/,/,3,/,/,/
O=C(CCN1C(=O)NC2(CCCC2)C1=O)Nc1ccc(-c2nc3ccccc3s2)cc1,27,/,40*,-1,88,174*,119*
Cc1ccc(-c2cc(-c3ccccc3)cc(-c3ccccc3)[n+]2-c2ccccc2C(=O)O)cc1,16,/,54*,21,100,10,3
Cc1cc(C)c(C(=O)/C=C/c2cccs2)c(=O)[nH]1,16,22,-4,10,2,/,/
Cc1ccc(O)c(N=Cc2sc3ccccc3c2Cl)c1,5,-4,-1,14,?,/,/
CCc1cc(=O)oc2cc(C)cc(OCC(=O)NC3CCN(Cc4ccccc4)CC3)c12,15,4,40*,6,1,1,3

# Screening data deposited in PubChem by several laboratories.
